The campaign covered roughly 52,000 compounds. About 4,300 (8.3%) were called active. Rule as the data show it: active = survival mostly below about 52% (no sharp cut-off); inactive = mostly above about 56%. Many of the other results were omitted from the sample, so actives are more common in it than they were.
Test system: DeltatarO mutant
Test: S. aureus survival, RN4220 and DeltatarO strains – OD600, teichoic acid synthesis inhibitors, primary screen (AID 463173)
Settings: S. aureus RN4220 wild type/DeltatarO growth, OD600, 18 h, hits give low values, screened at 18.75 µg/mL (by protocol)

| SMILES | survival |
| --- | --- |
| O=C(NC1CCCCC1)c1ccc(CSc2nc3cccnc3n2Cc2ccc(F)cc2)cc1 | 25% (active) |
| COc1ccc(S(=O)(=O)c2c(O)c3ccc(C(=O)NCc4ccc(Cl)cc4)cc3[nH]c2=O)cc1 | 89% (inactive) |
| COc1cccc(CNC(=O)C2CCCN(S(=O)(=O)c3ccc4c(ccn4C)c3)C2)c1 (centres undefined) | 124% (inactive) |
| CC(C)(C)C(=O)CSc1nnc(-c2ccccc2)o1 | 85% (inactive) |
| COc1ccc(-c2cc(C(F)(F)F)nc(S(=O)(=O)CCCC(=O)Nc3ccccc3C(F)(F)F)n2)cc1OC | 70% (inactive) |
| CCOc1ccc(NC(=O)CN(c2ccc(C)cc2)S(=O)(=O)c2cccs2)cc1 | 83% (inactive) |
| Nc1cccc(-c2cn3ccccc3n2)c1 | 96% (inactive) |
| O=C(CCC1CCCC1)N1CCc2c([nH]c3ccccc23)C1c1ccc(F)cc1 (centres undefined) | 99% (inactive) |
| OC(CC#CCN1CCOCC1)(c1ccccc1)c1ccccc1 | 83% (inactive) |
| COc1cccc(CSc2nc3ccncc3n2CC(=O)Nc2ccc(OC)c(OC)c2OC)c1 | 98% (inactive) |
| COc1cccc(C(=O)Nc2nnc(S(=O)(=O)N3CCCC3)s2)c1 | 33% (active) |
| COc1cccc(CN2C(=O)c3ccccc3Sc3ccc(C(=O)NCc4ccccc4)cc32)c1 | 80% (inactive) |
| Cn1nc(-c2ccc(C(=O)Nc3cccc(C(F)(F)F)c3)cc2)c2ccccc2c1=O | 57% (inactive) |
| COc1cc(OC)cc(C(=O)Nc2ccc(S(=O)(=O)Nc3ncccn3)cc2)c1 | 82% (inactive) |
| COc1ccc2c(c1)c1c(c(=O)n(Cc3ccccc3)c(=O)n1CC(=O)Nc1c(C)cccc1C)n2C | 72% (inactive) |
| Cc1cc(C)c(NC(=O)C(C)n2nc(-c3ccc(C)c(C)c3)ccc2=O)c(C)c1 (centres undefined) | 63% (inactive) |
| Cc1ccc(C(=O)Nc2cc(-c3nc4ncccc4o3)ccc2C)c(C)c1 | 98% (inactive) |
| CCOC(=O)c1c(NC(=O)c2cc(-c3cccc(Cl)c3)on2)sc(C(C)=O)c1C | 56% (inactive) |
| CCNc1cc(N2CCN(C3CCCCC3)CC2)c2noc3c2c1C(=O)c1ccccc1-3 | 73% (inactive) |
| O=C(Nc1nnc(S(=O)(=O)N2CCc3ccccc32)s1)c1ccccc1 | 12% (active) |
| CN(C)c1cc2c(cc1NC(=O)c1ccc(F)cc1)n(C)c(=O)n2C | 104% (inactive) |
| Cc1ccc(CNC(=O)c2nnc(Cc3ccc(Cl)cc3)o2)cc1 | 99% (inactive) |
| CCCCCC1CC(CC(=O)Nc2nncs2)C(=O)O1 (centres undefined) | 110% (inactive) |
| COc1ccccc1Cc1nc2ccccc2nc1SCC(=O)N(C)c1ccc(F)cc1 | 83% (inactive) |
| Fc1ccccc1N1CCN(c2ncnc3onc(-c4ccc(Cl)cc4)c23)CC1 | 54% (active) |
| COc1ccc(-c2ccc3c(N)c(C(=O)c4ccc(OC)c(OC)c4)sc3n2)cc1 | 52% (inactive) |
| CCOc1ccccc1C(=O)NCC(c1ccc(N(C)C)cc1)N1CCc2ccccc21 (centres undefined) | 102% (inactive) |
| CCOc1cccc(C2Nc3ccccc3-c3cc(C)nn32)c1O (centres undefined) | 195% (inactive) |
| COc1ccc(OC)c(CNCc2c(C(=O)O)n(Cc3cccc(F)c3)c3cc(OC)ccc23)c1 | -1% (active) |

Reference: PubChem BioAssay AID463173 (ICCB-Longwood Screening Facility, Harvard Medical School, 2010)
